According to PubChem BioAssay (NCATS):
Where “and” joins values, the source holds several entries; their conditions need not be identical. Equal values may be shown once. Records with an inconclusive call do not appear. Calls of active or inactive are those of the source. Unless noted, calls come from the whole dose curve; as a rule, active = well fitted curve in the direction sought with a large enough effect; inconclusive = small, poorly fitted or top-dose-only effect, or another doubt; inactive = no such curve, though single readings can be large; an effect the other way counts as inactive or inconclusive.

How the values were obtained:
[1] = Cell Viability - BJ (AID 421; calls by dose curve;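 note: potency is the fitted concentration of half-maximal effect; cells exposed to compound for 40 hours at 37 °C before readout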); details: BJ fibroblast viability, qHTS
Method in brief: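 Normal human BJ foreskin fibroblasts, 1500/well in complete medium, treated 40 hr at 37 °C. Cellular ATP by CellTiter-Glo luminescence; normalized to DMSO and 100 uM tamoxifen, AC50 from Hill fit.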

[2] = Cell Viability - MRC5 (AID 434; calls by dose curve;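 note: potency is the fitted concentration of half-maximal effect; cells exposed to compound for 40 hours at 37 °C; potency reflects cytotoxicity seen as loss of intracellular ATP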); details: MRC5 lung fibroblast viability, qHTS
Method in brief: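 ATP luminescence read-out (CellTiter-Glo, 20 min RT) after 40 hr, 37 °C compound exposure of 1500 MRC5 cells/well. Data normalized to DMSO (basal) and 100 uM tamoxifen (100% inhibition); AC50 from standard Hill equation.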

[3] = Cell Viability - SK-N-SH (AID 435; calls by dose curve;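 note: potency is the fitted concentration of half-maximal effect; compound exposure lasted 40 h at 37 °C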); details: SK-N-SH neuroblastoma cell viability qHTS
Method in brief: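 Luminescent ATP signal served as the viability read-out after 40 hours of compound treatment of human neuroblastoma SK-N-SH cells. Concentration-response data, scaled between DMSO and 100 uM tamoxifen, gave AC50 values by standard Hill modeling.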

[4] = Cell Viability - NIH 3T3 (AID 541); details: NIH 3T3 cell viability, qHTS; activity change, negative = cytotoxicity: at 92.2 µM (top of the series); note: nearly all actives have a fitted effect of over 25% in size; note: potency is the fitted concentration of half-maximal effect;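 for activity change, negative = cytotoxicity: plate controls were DMSO alone for no effect and tamoxifen positive control for full effect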
Method in brief: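 Intracellular ATP (CellTiter-Glo luminescence, 20 min at room temperature) measured after 40 hr compound exposure at 37 °C of 1000 NIH 3T3 mouse fibroblasts/well in complete medium; AC50 derived by Hill-equation modelling of qHTS concentration-response curves.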

[5] = Cell Viability - Mesenchymal (AID 546); details: mesenchymal cells viability, qHTS; activity change, negative = cytotoxicity: at 91.7 µM (top of the series);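 note: cells exposed to compound for 40 hours before reading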; note: potency is the fitted concentration of half-maximal effect
Method in brief: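 Human renal mesenchymal cells (glomerulus-derived), 1000 cells/well, 5 hr 37 °C pre-incubation; compound 40 hr, 37 °C; CellTiter-Glo, 20 min RT; luminescence; AC50 via Hill equation.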

[6] = Cellular Toxicity (caspase-3) BJ (AID 658); details: BJ fibroblasts, luminescence, normalized: DMSO 0%, staurosporine 100%; series mostly up to 91.7 µM
Method in brief: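 qHTS, BJ fibroblasts, 1000 cells/well; 5 hr preincubation, 16 hr compound, 37 °C; Caspase-Glo 3/7 reagent, 1 hr RT; luminescence. DMSO = 0%, 10 uM staurosporine = 100%. Hill-equation AC50.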

[7] = Cellular Toxicity (caspase-3) MRC-5 (AID 659); details: MRC-5 cells, luminescence, normalized: DMSO 0%, 10 µM staurosporine 100%; series mostly up to 91.7 µM
Method in brief: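 MRC-5 fibroblasts, 1500/well; 16 h cpd, 37 °C; Caspase-Glo 3/7, 1 h RT; lumi read. Norm: DMSO = 0%, 10 uM staurosporine = 100%. Hill-fit AC50 from qHTS conc-response.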

[8] = Cellular Toxicity (caspase-3) Mesangial (AID 660); details: mesangial cells, normalized: DMSO 0%, 100 µM tamoxifen 100%; series mostly up to 91.7 µM;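 note: combined caspase 3 and 7 activity read by Caspase-Glo luminescence; cells exposed to compound for 16 h before the caspase read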
Method in brief: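 Caspase 3/7 activation measured by Caspase-Glo 3/7 luminescence (20 min, room temperature) following 16 h exposure of mesangial cells (1000/well); AC50 from Hill-equation fit, normalized to DMSO and 100 uM tamoxifen.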

[9] = Cellular Toxicity (caspase-3) Hek293 (AID 664); details: HEK293 caspase-3 activation, DMSO = 0%, 100 µM tamoxifen = 100%; series mostly up to 92.2 µM;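 note: cells exposed to compound for 16 h at 37 °C before readout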
Method in brief: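 Concentration-response qHTS: caspase 3/7 activation measured by luminescent aminoluciferin substrate cleavage after 16 h compound exposure of Hek 293 cells. AC50 from Hill equation, with DMSO as basal and 100 uM tamoxifen as 100%.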

[10] = Cellular Toxicity (caspase-3) Renal Proximal Tubule (AID 667); details: renal proximal tubule cells, primary cells freshly taken from rat, solvent-only wells 0%, staurosporine 100%; series mostly up to 91.7 µM;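 note: cells exposed to compound for 16 hours at 37 °C before detection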
Method in brief: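 AC50 derived by standard Hill fit of concentration-response data, normalized between DMSO basal and 10 uM staurosporine as 100% stimulation. Cells: primary rat kidney proximal tubule, 16 h treatment at 37 °C.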

[11] = MultiTox-Fluor Cytotoxicity Assay - LYMP1-003 - Live Cells (AID 962); details: LYMP1-003 lymphoblastoid cells, MultiTox-Fluor live-cell protease fluorescence; series mostly up to 92.2 µM;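 note: 0% = DMSO only and full loss = 92 µM tetraoctylammonium bromide; cytotoxic hits lower the live-cell protease signal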
Method in brief: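 Live-cell protease activity (GF-AFC substrate, 405/510 nm, 60 min at room temperature) after 16 h, 37 C compound exposure of human lymphoblastoid LYMP1-003 cells; concentration-response fitted to the Hill equation for AC50.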

[12] = qHTS Assay for Identification of Small Molecule Inducers of Hypoxia Response (AID 2120; active = well fitted curve in the direction sought with a large enough effect in the signal ratio, with a control signal flat, not every such curve was filed as active; the % refers to the signal ratio; note: 0% is about no effect); details: hypoxia response reporter cells, beta-lactamase ratio readout; series mostly up to 104 µM
Method in brief: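 Reporter induction read as the CCF4 blue/green (460nm/530nm) emission ratio after 2.5 h dye loading at room temperature. ME-180 HRE-beta-lactamase cells received titrated compounds for 17 h at 37 degrees Celsius; AC50 values derived.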

[13] = biological target: Thyroid hormone receptor beta (Homo sapiens) (UniProt P10828); test: qHTS assay for small molecule agonists of thyroid hormone receptor beta signaling (AID 588545; calls by dose curve;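 note: 0% = DMSO only and 100% = 10 nM T3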); details: TR-UAS-bla GripTite HEK 293, beta-lactamase ratio, agonist mode, 18 h, percent of T3 response, DMSO as zero; series mostly up to 76.7 µM
Method in brief: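 Stimulation of a TR-driven beta-lactamase reporter was quantified in GripTite HEK 293 cells. Compound series ran for 18 hrs; curves were normalized to T3 and DMSO controls and fitted to yield EC50.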

[14] = qHTS assay for small molecule antagonists of retinoid X receptor alpha signaling (AID 588546; active = well fitted inhibition curve with a large enough effect in the signal ratio, with a control signal flat, not every such curve was filed as active; the % refers to the signal ratio;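 note: cells stimulated with 9-cis-retinoic acid as agonist; % is set by controls: 0 for no effect and ±100 for the full control effect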); details: HEK293T RXRa-UAS-bla, beta-lactamase ratio, antagonist mode; measured here: W530 green channel, cytotoxicity proxy
Method in brief: (§1)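 Beta-lactamase reporter inhibition, read as CCF4 fluorescence ratio (ex 405, em 460/530 nm) after 2 h at RT. HEK293T UAS-bla cells, 2500/well, were stimulated with 9-cis-RA at 500 or 100 nM final alongside test compound for 18 h at 37 C.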

[15] = biological target: Retinoic acid receptor RXR-alpha (Homo sapiens) (UniProt P19793); test: as above; details: HEK293T RXRa-UAS-bla, beta-lactamase ratio, antagonist mode
Method in brief: as §1

[16] = qHTS assay for environmental chemicals that activate the Aryl hydrocarbon Receptor (AhR) signaling pathway (AID 651777); details: 1A2-DRE human hepatoma cells, luciferase, 24 h; activation: stronger effect = higher value; note: nearly all actives have a fitted effect of over 15% in size; note: potency is the fitted concentration of half-maximal effect; for activation: % of control where 0% means no effect
Method in brief: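 Human hepatoma 1A2-DRE cells, stably carrying a dioxin response element and CYP1A2 promoter driving luciferase, were exposed to compounds for 24 hr at 37 C and 5% CO2. Luciferase signal was then read after 30 min One-Glo at room temperature.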

[17] = biological target: Peroxisome proliferator-activated receptor alpha (Homo sapiens) (UniProt Q07869); test: qHTS assay for small molecule agonists of the peroxisome proliferator-activated receptor alpha (PPARalpha) signaling pathway (AID 651778); details: PathHunter PPARalpha complementation, chemiluminescence, 6 h; max response: stronger effect = higher value; note: % of control where 0% means no effect
Method in brief: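 Enzyme-fragment complementation assay in which ligand-bound PPARalpha translocates and forms an active enzyme that generates chemiluminescence. Cells were plated overnight, exposed to compound for 6 hr at 37 C, and then given detection reagent for 60 min at room temperature.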

[18] = qHTS assay for small molecule agonists of the antioxidant response element (ARE) signaling pathway measured by Nrf2-dependant transcriptional activity (AID 720636; active = well fitted curve in the direction sought with a large enough effect in the repeat runs; an effect the other way counts as inactive or inconclusive; note: potency is the fitted concentration of half-maximal effect; for activation: % of control where 0% means no effect); details: ARE-luc HepG2, Nrf2 luciferase reporter, 16 h; series mostly up to 92.4 µM
Method in brief: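 ARE-luc HepG2 cells carrying an Nrf2-responsive luciferase reporter were plated in medium with 1% dialyzed FBS, left 6 hr at 37 C to attach, then exposed to compound for 16 hr. Luciferase luminescence was read after ONE-Glo addition.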

[19] = qHTS assay for small molecule agonists of the antioxidant response element (ARE) signaling pathway measured by Nrf2-dependant transcriptional activity - cell viability counter screen (AID 720653; active = well fitted curve in the direction sought with a large enough effect in the repeat runs; an effect the other way counts as inactive or inconclusive; note: potency is the fitted concentration of half-maximal effect; for max response: % is set by controls: 0 for no effect and ±100 for the full control effect); details: ARE-bla HepG2 viability, CellTiter-Glo ATP luminescence, 16 h; max response: stronger effect = lower value
Method in brief: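 ARE-bla HepG2 cells treated with compounds for 16 h at 37C; this counter screen measures viability as intracellular ATP by CellTiter-Glo luminescence after 30 min at room temperature.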

[20] = qHTS assay for cell viability of HEK293 cells (AID 743288); details: ATP luminescence (CellTiter-Glo), 18 h; max response: stronger effect = lower value; note: nearly all actives have a fitted effect of over 50% in size; note: potency is the fitted concentration of half-maximal effect; for max response: % is set by controls: 0 for no effect and ±100 for the full control effect
Method in brief: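 Viable-cell counts were inferred from luciferase-based ATP content in HEK293 cells seeded at 2,000/well, pre-incubated ≥5 h, then dosed with DMSO-solubilised compounds for 18 h at 37 C.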

Chain of Retinoic acid receptor RXR-alpha (Homo sapiens) (P19793 whole entry, looked up): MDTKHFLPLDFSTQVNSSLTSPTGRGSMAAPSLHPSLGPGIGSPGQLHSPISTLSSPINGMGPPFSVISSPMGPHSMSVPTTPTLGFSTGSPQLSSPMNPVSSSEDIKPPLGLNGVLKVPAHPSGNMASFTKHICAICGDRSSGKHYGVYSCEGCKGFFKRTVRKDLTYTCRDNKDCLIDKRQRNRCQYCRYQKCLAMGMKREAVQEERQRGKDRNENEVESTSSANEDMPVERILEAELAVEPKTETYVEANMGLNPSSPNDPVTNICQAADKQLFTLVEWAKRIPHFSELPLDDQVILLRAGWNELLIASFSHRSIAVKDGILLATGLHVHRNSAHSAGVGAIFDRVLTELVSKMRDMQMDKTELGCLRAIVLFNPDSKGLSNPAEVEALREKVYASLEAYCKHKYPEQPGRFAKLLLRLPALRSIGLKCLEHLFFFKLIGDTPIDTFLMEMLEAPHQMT
Chain of Thyroid hormone receptor beta (Homo sapiens) (P10828 whole entry, looked up): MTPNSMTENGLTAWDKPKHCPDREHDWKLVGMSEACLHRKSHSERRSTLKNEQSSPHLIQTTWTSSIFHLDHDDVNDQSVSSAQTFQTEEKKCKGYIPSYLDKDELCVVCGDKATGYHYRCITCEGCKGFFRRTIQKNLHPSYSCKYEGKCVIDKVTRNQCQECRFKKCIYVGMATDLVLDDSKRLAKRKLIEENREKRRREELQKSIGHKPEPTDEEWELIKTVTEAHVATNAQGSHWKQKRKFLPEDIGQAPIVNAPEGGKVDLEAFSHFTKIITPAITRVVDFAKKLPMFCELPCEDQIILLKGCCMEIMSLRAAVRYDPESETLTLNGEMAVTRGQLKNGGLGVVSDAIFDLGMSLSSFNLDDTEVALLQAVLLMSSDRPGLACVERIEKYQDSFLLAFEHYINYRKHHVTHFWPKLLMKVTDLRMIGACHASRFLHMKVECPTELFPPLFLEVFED
Chain of Peroxisome proliferator-activated receptor alpha (Homo sapiens) (Q07869 whole entry, looked up, the tested form may be a part): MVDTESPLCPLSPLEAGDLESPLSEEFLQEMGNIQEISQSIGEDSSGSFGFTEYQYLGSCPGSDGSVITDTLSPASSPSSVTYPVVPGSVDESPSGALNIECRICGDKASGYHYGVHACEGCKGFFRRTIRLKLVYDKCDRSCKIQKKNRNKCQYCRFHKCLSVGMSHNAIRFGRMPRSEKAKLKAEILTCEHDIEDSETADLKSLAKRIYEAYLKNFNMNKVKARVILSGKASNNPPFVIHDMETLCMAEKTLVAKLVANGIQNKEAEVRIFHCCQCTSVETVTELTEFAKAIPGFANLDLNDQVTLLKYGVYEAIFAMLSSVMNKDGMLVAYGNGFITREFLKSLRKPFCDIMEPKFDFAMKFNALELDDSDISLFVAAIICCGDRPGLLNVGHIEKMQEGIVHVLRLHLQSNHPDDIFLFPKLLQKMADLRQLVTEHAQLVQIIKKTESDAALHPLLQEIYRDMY

Cc1ccc([N+](=O)[O-])cc1N
-2.85% and -10.6%: max response [14]
inactive: Potency [1] > 92 µM | Potency [2] > 92 µM | Potency [3] > 92 µM | Potency [4] | activity change, negative = cytotoxicity [5] -1.39% | outcome [6] | outcome [7] | outcome [8] | outcome [9] | outcome [10] | Potency [11] | outcome [12] | outcome [13] | max response [15] -2.87% and -11.4% | activation [16] 6.03% and 2.09% | max response [17] -4.31% and -1.18% | Potency [18] | max response [19] -2.84% and 7.73% | max response [20] -2.6% and -12%

NC1=NC(S)C2N=CN=C2N1 (configuration not stated)
active: Potency [1] 0.218 µM | Potency [3] 0.182 µM | Potency [4] 0.158 µM | Potency [5] 0.251 µM | Potency [19] 5.01 µM | Potency [20] 2.82 µM
inactive: Potency [2] > 92 µM | outcome [6] | outcome [7] | outcome [8] | outcome [9] | outcome [10] | Potency [11] | outcome [12] | outcome [13] | max response [15] 2.23% | activation [16] -2.51% | max response [17] -3.14% | Potency [18]
4.34%: max response [14]

CCCCCCCCCCCCCCC1CO1 (configuration not stated)
inactive: Potency [1] > 92 µM | Potency [2] > 92 µM | Potency [3] > 92 µM | Potency [4] | activity change, negative = cytotoxicity [5] 2.08% | outcome [6] | outcome [7] | outcome [8] | outcome [9] | outcome [10] | Potency [11] | outcome [12] | outcome [13] | max response [15] 5.21% and -18.5% | activation [16] 0.108% and 0.658% | max response [17] -0.26% and -1.17% | Potency [18] | max response [19] -2.08% and 0.668% | max response [20] -3.91% and -17.2%
-4.45% and -4.75%: max response [14]

CCCCOCCO
-0.95% and -3.08% and -12.9%: max response [14]
inactive: Potency [1] > 92 µM | Potency [2] > 92 µM | Potency [3] > 92 µM | Potency [4] | activity change, negative = cytotoxicity [5] 1.27% and 8.74% | outcome [6] | outcome [7] | outcome [8] | outcome [9] | outcome [10] | Potency [11] | outcome [12] | outcome [13] | max response [15] 8.5% and -5.75% and -0.568% | activation [16] -1.94% and 0.578% and 2.45% | max response [17] -6.41% and -1.42% and -1.76% | Potency [18] | max response [19] 4.17% and -5.63% and -2.53% | max response [20] 4.48% and -11.2% and -7.95%

CC1(C)CC(N=C=O)CC(C)(CN=C=O)C1 (configuration not stated)
-0.108% and -15.8%: max response [14]
inactive: Potency [1] > 92 µM | Potency [2] > 92 µM | Potency [3] > 92 µM | Potency [4] | activity change, negative = cytotoxicity [5] 8.39% | outcome [6] | outcome [7] | outcome [8] | outcome [9] | outcome [10] | Potency [11] | outcome [12] | outcome [13] | max response [15] 12.5% and -8% | activation [16] 2.53% and -0.0427% | max response [17] -1.83% and -0.793% | Potency [18] | max response [19] 6.59% and -15.1% | max response [20] -4.37% and 1.94%

Nc1ccc(Cl)cc1Cl
inactive: Potency [1] > 92 µM | Potency [2] > 92 µM | Potency [3] > 92 µM | Potency [4] | activity change, negative = cytotoxicity [5] 2.81% | outcome [6] | outcome [7] | outcome [8] | outcome [9] | outcome [10] | Potency [11] | outcome [12] | outcome [13] | max response [15] -0.389% and -0.876% | activation [16] -1.04% and 0.693% | max response [17] 3.51% and 0.0732% | Potency [18] | max response [19] -3.23% and 2.15% | max response [20] 1.15% and -5.99%
2.24% and -0.667%: max response [14]

O=C1c2ccccc2C(=O)C1c1ccc2ccccc2n1
active: Potency [1] 33.1 µM | Potency [2] 30.1 µM | Potency [3] 34 µM | activity change, negative = cytotoxicity [4] -106% | Potency [16] 39.8 µM and 7.08 µM | Potency [18] 1.54 µM and 1.33 µM | Potency [20] 39.8 µM
-3.83%: max response [14]
inactive: activity change, negative = cytotoxicity [5] -33.6% | outcome [6] | outcome [7] | outcome [8] | outcome [9] | outcome [10] | Potency [11] | outcome [12] | outcome [13] | max response [15] -20% | max response [17] 1.24% and 1.1%

c1ccccc1
inactive: Potency [1] > 92 µM | Potency [2] > 92 µM | Potency [3] > 92 µM | Potency [4] | activity change, negative = cytotoxicity [5] 7.51% and 0.0243% | outcome [6] | outcome [7] | outcome [8] | outcome [9] | outcome [10] | Potency [11] | outcome [12] | outcome [13] | max response [17] -1.87% [middle of 4 runs] | Potency [18] | max response [19] -0.292% [middle of 4 runs] | max response [20] 0.515% [middle of 4 runs]
6.17% [middle of 4 runs]: max response [14]
